Records with an inconclusive call do not appear. Where a call stands in place of a potency, no number is given. More than one record can exist for a structure, and the calls need not agree. The source made the active and inactive calls. Calls come from the whole dose curve; as a rule, active = well fitted activation curve with a large enough effect in the repeat runs; inconclusive = weak or mixed curves; inactive = flat fitted curve, though single readings scatter.

One test can be described thus: A CellTox Green Cytotoxicity Assay to monitor cytotoxicity in HEK293 cells - 32 hour (AID 1224881). Note: nearly all actives have a fitted effect of over 40% in size. Note: potency is the fitted concentration of half-maximal effect. Particulars: CellTox Green fluorescence; series mostly up to 76.8 µM; cytotoxicity increase: at the top concentration. Put shortly:
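HEK293 cells, 600/well, were preincubated 5 hours and then exposed to compounds at 37 C for up to 40 hours. A cell-impermeant cyanine dye staining dead-cell DNA was read by fluorescence at 0, 8, 16, 24, 32 and 40 h time points.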
For `CC(C)C(=O)Nc1ccc([N+](=O)[O-])c(C(F)(F)F)c1`, the Potency result was “inactive”.
Same read-out and setting: the entry for `CN(N=O)C(=O)N[C@@H]1[C@@H](O)[C@H](O)[C@@H](CO)O[C@@H]1O` is “inactive”.
Same read-out and setting: the same measure for `NS(=O)(=O)O`: “inactive”; for `C=CCc1ccc(O)c(OC)c1`: “inactive”; for `C/C=C/C=C/C(=O)O`: “inactive”.
On the same count and under the same terms, the same measure for `Cc1ncc([N+](=O)[O-])n1C`: “inactive”.
Regarding `CN(C)CCOC(C)(c1ccccc1)c1ccccn1` (stereo not drawn), the Potency entry is “inactive”.
On to `COc1ccc2c(c1)c(CC(=O)O)c(C)n2C(=O)c1ccc(Cl)cc1`, for which the Potency result is “inactive”.
Still for that read-out and setting: the entry for `CN(C)C(=O)Nc1ccc(Cl)c(Cl)c1` is “inactive”; for `O=c1[nH]cc(F)c(=O)[nH]1` it is 50.8 µM (active) and inactive.
As for `O=C(O)CC(O)C(=O)O` (stereo not drawn), the Potency entry was “inactive”.
Turning to `CC(=O)Nc1c(I)c(NC(C)=O)c(I)c(C(=O)O)c1I`, the Potency result is “inactive”.
Same read-out and setting: the entry for `Cc1c(C(=O)O)c(O)cc2c1C(=O)c1c(O)c([C@@H]3O[C@H](CO)[C@@H](O)[C@H](O)[C@H]3O)c(O)c(O)c1C2=O` is “inactive”.
On the same count and under the same terms, the same measure for `CCCCC1(COC(=O)CCC(=O)O)C(=O)N(c2ccccc2)N(c2ccccc2)C1=O`: “inactive”.
Regarding `Cc1ncc([N+](=O)[O-])n1CCO`, the Potency entry is “inactive”.
As to `CCCCOC(=O)c1ccc(O)cc1`, the “cytotoxicity increase” value is 5.2% [at 35.3 µM] (inactive).
With `O=S1(=O)OC(c2ccc(O)cc2)(c2ccc(O)cc2)c2ccccc21`, the Potency entry was “inactive”.
On the same count and under the same terms, the same measure for `NC(=O)c1cccnc1`: “inactive”.
Still for that read-out and setting: the entry for `CC(=O)C(=O)O` is “inactive”.
Still for that read-out and setting: the entry for `O=C1NS(=O)(=O)c2ccccc21` is “inactive”.
On to `F[B-](F)(F)F`, for which the Potency entry is “inactive”.
The same measure, in the same setting: the same measure for `CC(C)c1c(C(=O)Nc2ccccc2)c(-c2ccccc2)c(-c2ccc(F)cc2)n1CC[C@@H](O)C[C@@H](O)CC(=O)O`: “inactive”; for `Cc1cc(C)nc(NS(=O)(=O)c2ccc(N)cc2)n1`: “inactive”.
With `CN(C)CCOC(c1ccccc1)c1ccccc1`, the Potency result is “inactive”.
The same measure, in the same setting: the same measure for `CCCC[P+](CCCC)(CCCC)CCCC`: “inactive”.
For the compound `C=C(C)C(=O)OCC(C)O` (stereo not drawn), the Potency entry is “inactive”.
As to `Nc1ccc(S(N)(=O)=O)cc1`, the Potency result was “inactive”.
Take `CS(=O)(=O)OCCCCOS(C)(=O)=O`: the Potency result is “inactive”.
The same measure, in the same setting: the same measure for `CCOC(N)=O`: “inactive”.

Another test can be described thus: A CellTox Green Cytotoxicity Assay to monitor cytotoxicity in HepG2 cells - 0 hour (AID 1224882). Note: nearly all actives have a fitted effect of over 35% in size. The following applies: CellTox Green fluorescence; series mostly up to 76.8 µM; cytotoxicity: at the top concentration. Summed up: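 HepG2 cells, 600/well, preincubated 5 h with CellTox Green dye, then exposed to Tox21 compounds in DMSO at 37 C for up to 40 h. Dead-cell DNA fluorescence read at the indicated time point.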
Regarding `CC(C)C(=O)Nc1ccc([N+](=O)[O-])c(C(F)(F)F)c1`, the Potency entry was “inactive”.
Same read-out and setting: the same measure for `CN(N=O)C(=O)N[C@@H]1[C@@H](O)[C@H](O)[C@@H](CO)O[C@@H]1O`: “inactive”.
On the same count and under the same terms, the same measure for `NS(=O)(=O)O`: “inactive”.
The same measure, in the same setting: the same measure for `C=CCc1ccc(O)c(OC)c1`: “inactive”; for `C/C=C/C=C/C(=O)O`: “inactive”; for `Cc1ncc([N+](=O)[O-])n1C`: “inactive”.
On to `CN(C)CCOC(C)(c1ccccc1)c1ccccn1` (stereo not drawn), for which the Potency result was “inactive”.
Still for that read-out and setting: the entry for `COc1ccc2c(c1)c(CC(=O)O)c(C)n2C(=O)c1ccc(Cl)cc1` is “inactive”; for `CN(C)C(=O)Nc1ccc(Cl)c(Cl)c1` it is “inactive”; for `O=c1[nH]cc(F)c(=O)[nH]1` it is “inactive”.
Same read-out and setting: the same measure for `O=C(O)CC(O)C(=O)O` (stereo not drawn): “inactive”; for `CC(=O)Nc1c(I)c(NC(C)=O)c(I)c(C(=O)O)c1I`: “inactive”; for `Cc1c(C(=O)O)c(O)cc2c1C(=O)c1c(O)c([C@@H]3O[C@H](CO)[C@@H](O)[C@H](O)[C@H]3O)c(O)c(O)c1C2=O`: “inactive”.
The same measure, in the same setting: the entry for `CCCCC1(COC(=O)CCC(=O)O)C(=O)N(c2ccccc2)N(c2ccccc2)C1=O` is “inactive”; for `Cc1ncc([N+](=O)[O-])n1CCO` it is “inactive”; for `CCCCOC(=O)c1ccc(O)cc1` it is “inactive”.
Regarding `O=S1(=O)OC(c2ccc(O)cc2)(c2ccc(O)cc2)c2ccccc21`, the Potency entry is “inactive”.
The same measure, in the same setting: the entry for `NC(=O)c1cccnc1` is “inactive”.
For `CC(=O)C(=O)O`, the Potency result is “inactive”.
Same read-out and setting: the same measure for `O=C1NS(=O)(=O)c2ccccc21`: “inactive”; for `F[B-](F)(F)F`: “inactive”; for `CC(C)c1c(C(=O)Nc2ccccc2)c(-c2ccccc2)c(-c2ccc(F)cc2)n1CC[C@@H](O)C[C@@H](O)CC(=O)O`: “inactive”.
Still for that read-out and setting: the entry for `Cc1cc(C)nc(NS(=O)(=O)c2ccc(N)cc2)n1` is “inactive”.
On the same count and under the same terms, the same measure for `CN(C)CCOC(c1ccccc1)c1ccccc1`: “inactive”; for `CCCC[P+](CCCC)(CCCC)CCCC`: “inactive”.
For the compound `C=C(C)C(=O)OCC(C)O` (stereo not drawn), the Potency result was “inactive”.
On the same count and under the same terms, the entry for `Nc1ccc(S(N)(=O)=O)cc1` is “inactive”; for `CS(=O)(=O)OCCCCOS(C)(=O)=O` it is “inactive”; for `CCOC(N)=O` it is “inactive”.

(Values after PubChem BioAssay (Tox21).)
